Assay results: PubChem BioAssay (NCATS)
“And” between values parts separate entries of the source, which are not always exact repeats. Equal values may be shown once. Results filed as inconclusive are left out. The source made the active and inactive calls. The call rests on the fitted dose curve; in most records, active means well fitted curve in the direction sought with a large enough effect; inconclusive means small, poorly fitted or top-dose-only effect, or another doubt; inactive means no such curve, though single readings can be large; an effect the other way counts as inactive or inconclusive.

Key:
[1] = molecular target: Cytochrome P450 3A7 (Homo sapiens) (UniProt P24462); test: Cytochrome P450 family 3 subfamily A member 7 (CYP3A7) small molecule antagonists: luciferase biochemical qHTS assay (AID 1963596); further: on the % scale 0 is the no-effect control and ±100 the full control effect; nearly all actives have a fitted effect of over 40% in size
Sequence of Cytochrome P450 3A7 (Homo sapiens) (P24462 whole entry, looked up): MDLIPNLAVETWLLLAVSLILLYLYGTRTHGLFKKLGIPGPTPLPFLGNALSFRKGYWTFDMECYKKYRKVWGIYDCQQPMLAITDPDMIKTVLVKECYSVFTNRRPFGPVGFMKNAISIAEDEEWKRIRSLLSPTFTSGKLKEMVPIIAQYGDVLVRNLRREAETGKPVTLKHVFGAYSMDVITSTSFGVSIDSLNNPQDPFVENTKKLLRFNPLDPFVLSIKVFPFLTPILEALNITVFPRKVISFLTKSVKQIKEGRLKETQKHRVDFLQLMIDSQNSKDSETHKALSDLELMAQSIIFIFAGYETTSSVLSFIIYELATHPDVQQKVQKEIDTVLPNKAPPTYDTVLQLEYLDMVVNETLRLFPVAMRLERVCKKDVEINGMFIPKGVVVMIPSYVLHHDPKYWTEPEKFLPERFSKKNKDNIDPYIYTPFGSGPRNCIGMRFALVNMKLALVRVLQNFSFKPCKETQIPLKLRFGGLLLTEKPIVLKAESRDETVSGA
How it was run: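 In this luminescent screen, enzyme and proluciferin substrate meet test compound for 10 min before NADPH regeneration solution drives a 1 h room-temperature reaction; detection reagent halts turnover and luminescence is read 20 min later.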

[2] = Viability qHTS for spleen associated tyrosine kinase inhibitor (SYKi) naive MV4-11 cells (AID 1963823); further: nearly all actives have a fitted effect of over 40% in size; further: potency means the concentration at half of the fitted maximal effect
How it was run: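 SYKi-naive MV4-11 AML cells, 500 per well, were exposed to library compounds for 72 hr at 37 C, 5% CO2. Viability was then read by CellTiter-Glo luminescence after 10 min at room temperature.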

[3] = Cellular viability qHTS for adrenocortical cancer (ACC) cell line SW-13 (AID 1963989); details: SW-13 ACC cells viability, CellTiter-Glo, 48 h; activity (max response): active compounds read low; further: nearly all actives have a fitted effect of over 65% in size; further: potency means the concentration at half of the fitted maximal effect;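 on activity (max response): cells grown in serum-free medium with ITS supplement; on the % scale 0 is the no-effect control and ±100 the full control effect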
How it was run: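 Compound titrations (up to 46 uM final, in DMSO) were applied to SW-13 cells for 48 h at 37C/5% CO2. Reading used CellTiter-Glo after 20 min at room temperature; fitted curves yielded IC50 and efficacy.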

[4] = Cellular viability qHTS for adrenocortical cancer (ACC) cell line NCI-H295R (AID 1963990); further: nearly all actives have a fitted effect of over 60% in size; further: potency means the concentration at half of the fitted maximal effect
How it was run: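 Readout: CellTiter-Glo luminescence, 20 min RT. Exposure: 48 h, 37C/5% CO2. Cells: NCI-H295R, ITS-DMEM serum-free. Range: up to 46 uM. Analysis: 4PL fit, IC50 plus efficacy.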

[5] = Viability qHTS for spleen associated tyrosine kinase inhibitor (SYKi) drug resistant MV4-11 cells (AID 1963824); further: potency means the concentration at half of the fitted maximal effect; nearly all actives have a fitted effect of over 35% in size
How it was run: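 CellTiter-Glo luminescence, read 10 min after reagent addition, reports viability after a 72 hr compound exposure. Cells are an MV4-11 line made resistant to SYK inhibition, seeded at 500 per well onto compound-containing plates.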

Cc1c[nH]c2ccccc12
inactive: Potency [1] | Potency [2] | activity (max response) [3] 13.2%

CCOC(=O)Cn1cccc1-c1nc(-c2ccc(OC)cc2)c(-c2ccc(OC)cc2)s1
active: Potency [2] 9.44 µM
inactive: Potency [1] | activity (max response) [3] 9.49%

O=C(O)c1ccccn1
inactive: Potency [1] | Potency [2] | activity (max response) [3] 1.31% | Potency [4]

CC(CC(C#N)(c1ccccc1)C(C)C)N(C)C (stereo not given)
inactive: Potency [1] | Potency [2] | activity (max response) [3] 3.72% | Potency [4]

NCCNCCNCCN
inactive: Potency [1] | Potency [2] | activity (max response) [3] 13.6% | Potency [4]

Cc1onc(-c2ccccc2)c1C(=O)Cl
inactive: Potency [1] | Potency [2] | activity (max response) [3] 12.7% | Potency [4]

Cc1cccc(C)c1NC(=O)c1cc(S(N)(=O)=O)c(Cl)cc1O
inactive: Potency [1] | Potency [2] | activity (max response) [3] 10.1% | Potency [4]

O=C(O)CN(CCN(CC(=O)O)CC(=O)O)CCN(CC(=O)O)CC(=O)O
inactive: Potency [1] | Potency [2] | activity (max response) [3] 9.05%

CO[C@@]1(NC(=O)CSC[C@@H](N)C(=O)O)C(=O)N2C(C(=O)O)=C(CSc3nnnn3C)CS[C@@H]21
inactive: Potency [1] | Potency [2] | activity (max response) [3] -7.39%

OC[C@H]1O[C@@H](n2cnc3c2NC=NC[C@H]3O)C[C@@H]1O
inactive: Potency [1] | Potency [2] | activity (max response) [3] 12.8% | Potency [4]

CC(C)(CO)[C@@H](O)C(=O)NCCCO
inactive: Potency [1] | Potency [2] | activity (max response) [3] 15.4% | Potency [4]

O=C(O)[C@H](CC(=O)N1C[C@H]2CCCC[C@H]2C1)Cc1ccccc1
inactive: Potency [1] | Potency [2] | activity (max response) [3] 1.52% | Potency [4]

O=C1N=C(O)CN1/N=C/c1ccc(-c2ccc([N+](=O)[O-])cc2)o1
inactive: Potency [1] | Potency [2] | activity (max response) [3] 12.2%

CN1C[C@@H]2C[C@H]1CN2c1cc2c(cc1F)c(=O)c(C(=O)O)cn2C1CC1
inactive: Potency [1] | Potency [2] | activity (max response) [3] -2.55% | Potency [4]

NS(=O)(=O)c1cc(C(=O)O)cc(N2CCCC2)c1Oc1ccccc1
inactive: Potency [1] | Potency [2] | activity (max response) [3] -0.899% | Potency [4]

CN1N=C(C(N)=O)CCC1=O
inactive: Potency [1] | Potency [2] | activity (max response) [3] 11.7% | Potency [4]

Cc1c(C)c2c(c(C)c1OC(=O)c1cccnc1)CC[C@@](C)(CCC[C@H](C)CCC[C@H](C)CCCC(C)C)O2
inactive: Potency [1] | Potency [2] | activity (max response) [3] -0.414% | Potency [4]

Cc1scc2c1N(C(=O)CN1CCN(C)CC1)c1ccccc1NC2=O
inactive: Potency [1] | Potency [2] | activity (max response) [3] 2.88%

CN(C)CCOC(=O)C(c1ccccc1)C1(O)CCCC1 (stereo not given)
inactive: Potency [1] | Potency [2] | activity (max response) [3] 6.08%

CC12CCC(CC1)C(C)(C)O2
inactive: Potency [1] | Potency [2] | activity (max response) [3] 13.8% | Potency [4]

CCCSc1ccc2nc(NC(=O)OC)[nH]c2c1
active: Potency [2] 0.668 µM | Potency [3] 0.366 µM | Potency [4] 0.82 µM
inactive: Potency [1]

CCCCC(O)/C=C(C)/C=C/C=C/C(=O)N1CCCC1=O (stereo not given)
inactive: Potency [1] | Potency [2] | activity (max response) [3] 10.5% | Potency [4]

COC(=O)c1cc(Cl)c(NC(C)=O)cc1OC
inactive: Potency [1] | Potency [2] | activity (max response) [3] 11.7% | Potency [4]

CCOc1cc(OCC)c(C(=O)CCC(=O)O)cc1OCC
inactive: Potency [1] | Potency [2] | activity (max response) [3] 6% | Potency [4]

Nc1ncnc2c1ncn2[C@@H]1O[C@H](COP(=O)(O)O)[C@@H](O)[C@H]1O
inactive: Potency [1] | Potency [2] | activity (max response) [3] 5.55% | Potency [4]

C/C=C/C(=O)N(CC)c1ccccc1C
inactive: Potency [1] | Potency [2] | activity (max response) [3] 5.92% and 3.5% | Potency [4]

CCCCCCCCOc1ccc(C(=O)c2ccccc2)c(O)c1
inactive: Potency [1] | Potency [2] | activity (max response) [3] 12.8% | Potency [4]

C=CCc1ccccc1OCC(O)CNC(C)C (stereo not given)
inactive: Potency [1] | Potency [2] | activity (max response) [3] 1.07%

COc1ccccc1N1CCN(CC[C@@](C)(C(=O)C2CCCCC2)c2ccccc2)CC1
active: Potency [5] 14.6 µM
inactive: Potency [1]

C[C@@H](NC(=O)C(=O)c1c[nH]c2ccc([N+](=O)[O-])cc12)c1ccccc1
active: Potency [5] 4.11 µM
inactive: Potency [1]

Cc1c(C(=O)Nc2ccc(N3CC(C)OC(C)C3)nc2)cccc1-c1ccc(OC(F)(F)F)cc1 (stereo not given)
inactive: Potency [1]
active: Potency [5] 10.3 µM
